Results published in PubChem BioAssay AID624171 (National Center for Advancing Translational Sciences (NCATS), 2012).
The whole screen tested about 410,000 compounds, of which about 1,200 (0.29%) were called active. A call without a number means that no potency is given here. Another 2% or so got no clear call; they are omitted. Calls come from the whole dose curve; as a rule, active = well fitted activation curve with a large enough effect; inconclusive = small, poorly fitted or top-dose-only effect; inactive = flat fitted curve, though single readings scatter. This excerpt belongs to a sample that is enriched for actives.

experiment: qHTS of Nrf2 Activators; conditions: AREc32 ARE-luciferase reporter (MCF7-derived line), luminescence, 24 h; series mostly up to 46.1 µM; note: nearly all actives have a fitted effect of over 65% in size
Text: Many diseases have some form of oxidative stress injury and ties to inflammation, causing a host of problems for the patient. The antioxidant response element (ARE) plays an important role in alleviating the harmful effects of oxidative stress. The antioxidant response element (ARE) is a transcriptional regulatory element involved in the activation of genes coding for a number of antioxidant proteins and detoxifying enzymes. These enzymes work in concert to protect tissues from oxidative insults and chemical toxicities in human hepatocytes and immune cells. The protective effects of ARE activation are primarily triggered through Nrf2 (NF-E2-related factor) binding to and activating AREs. It is known that Nrf2 controls the production of over 250 antioxidant and detoxification proteins (Hu et al., 2006), thereby protecting tissues by increasing cellular antioxidant content and suppressing inflammatory signaling pathways. The transcription factor Nrf2 is a central link between oxidative chemicals, such as phenolic antioxidants and electrophilic compounds, and the activation of ARE. Nrf2 levels are constitutively low as a consequence of its interaction with Keap1, which targets its degradation (Zipper and Mulcahy, 2002). Electrophiles react with key cysteine residues in Keap1, releasing Nrf2 and allowing its translocation to the nucleus. Once within the nucleus, Nrf2 complexes with coactivators such as p300, and binds to the AREs to induce gene transcription of cytoprotective enzymes, resulting in the prevention of toxicity. Activation of Nrf2 protects tissues by increasing cellular antioxidant content and suppressing inflammatory signaling pathways. Identifying novel and potent Nrf2 activators by using the AREc32 cell line to detect ARE activation by small molecules will lead to the identification and development of probes to study protective pathways in multiple tissues. These specific probes are essential to study the ARE pathway, and eventually to determine whether this pathway does activate genes that could protect against a host of diseases, including cardiovascular diseases, obesity, diabetes, Alzheimer's, and Parkinson's disease.
This project's aim is to identify novel and potent Nrf2 activators by using the AREc32 cell line to detect ARE activation by small molecules, which will lead to the identification and development of probes to study the ARE pathway.
NIH Chemical Genomics Center [NCGC]
NIH Molecular Libraries Probe Centers Network [MLPCN]
Assay Submitter (PI): Curtis Klaassen, University of Kansas Medical Center
5 uL of 1000 cells/well of AREc32_Fluc cells are seeded into 1536-well plate in OPTI-MEM medium with 5% FBS. The plates are incubated overnight at 37 deg C with 5% CO2. Then through pin tool transfer, 23 nL of compounds are added to each well before a 24 hr incubation at 37 deg C with 5% CO2. After the addition of 2.5 uL of Steady-Glo. the plates are kept at RT for 30 min, before they are read on the ViewLux.
Potency is the fitted concentration of half-maximal effect.

Row | SMILES | Potency | activation
1 | CCOc1ccc(CCNC(=O)c2ccc3c(c2)sc2nc(-c4ccc(F)cc4)cn23)cc1OCC | inactive | 
2 | O=C(Nc1ccc(OC(F)(F)F)cc1)C1CCCN(S(=O)(=O)c2ccc(Br)s2)C1 (stereo unspecified) | inactive | 
3 | CCc1ccccc1OCC(=O)Nc1nnc(C2CC2)s1 | inactive | 
4 | S=c1[nH]nc(-c2cc(-c3ccsc3)n[nH]2)n1-c1ccccc1 | 8.91 µM (active) | 
5 | N#Cc1ccc(C2N=C(c3ccccc3)NO2)cc1 (stereo unspecified) | inactive | 
6 | O=C(Nc1nc2c(s1)CCCC2)c1ccccc1F | inactive | 
7 | COc1ccc(-n2c(C)nc3c(cnn3-c3ccc(F)cc3)c2=O)cc1 | inactive | 
8 | O=C(Nc1nnc(-c2ccccc2F)s1)c1ccccc1F | 3.16 µM (active) | 
9 | CCCN1CCc2nc(N3CCN(C)CC3)ncc2C1 | inactive | 
10 | COc1cccc(C(c2c(O)cc(C)n(Cc3ccco3)c2=O)N2CCN(c3ccccc3)CC2)c1 (stereo unspecified) | inactive | 
11 | CC(=O)N1CCN(S(=O)(=O)c2c(F)cc(F)c(Cl)c2F)CC1 | 11.2 µM (active) | 
12 | CCNC(=O)c1cc2n(n1)CCCN(Cc1ccc(C)cc1)C2=O | inactive | 
13 | CCC(CC)c1nnc(NC(=O)C2=COCCO2)s1 | inactive | 
14 | COc1ccc(NC(=O)c2ccc3nc(C(C)C)oc3c2)cc1OC | inactive | 
15 | O=C(CSc1nc(Nc2ccc(F)c(F)c2)c2ccccc2n1)c1ccc(Cl)cc1 | inactive | 
16 | O=C(Nc1cc(-c2nc3ncccc3o2)ccc1Cl)c1ccco1 | 6.31 µM (active) | 
17 | Cc1ccc(NC(=O)CN2C(=O)C(c3ccc(F)cc3)=NC23CCCCCC3)c(C)c1 | inactive | 
18 | COc1ccc(NC(=O)CCc2nnc3n(CC(C)C)c(=O)c4ccccc4n23)cc1OC | inactive | 
19 | Cc1ccc(NC2=C(Cl)C(=O)OC2OC(=O)c2ccccc2C)cc1 (stereo unspecified) |  | 0.434% [at 9.22 µM] (inactive)
20 | COc1cccc(C(=O)NCC(=O)OCc2cc(=O)n3ccsc3n2)c1 | inactive | 
21 | O=C(CN1C(=O)COc2ccc(Cl)cc21)Nc1ccc(N2CCOCC2)cc1 | inactive | 
22 | CCN(CC)c1cc(NC2CCCCC2)c2c3c(onc13)-c1ccccc1C2=O | inactive | 
23 | Cc1cc2nc(-c3ccc(NC(=O)c4cc5ccccc5o4)cc3)oc2cc1C | inactive | 
24 | O=C(c1cnc(Cl)c(Cl)c1)N1CCN(S(=O)(=O)c2ccc(F)cc2)CC1 | inactive | 
25 | O=C(Nc1cccc2ccccc12)c1onc2c1CCCC2 | 12.6 µM (active) | 
26 | O=C(N/N=C/c1cccc([N+](=O)[O-])c1)c1ccncc1 | 12.6 µM (active) | 

Row | SMILES | Potency | activation
27 | CCOc1cc(NC(=O)c2ccccc2C(=O)O)c(OCC)cc1NC(=O)c1ccccc1F | inactive | 
28 | COc1ccc(C2NC(=O)N(C)C3=C2C(=O)N(c2ccc(C(=O)O)cc2)C3)cc1 (stereo unspecified) | inactive | 
29 | CSc1ccccc1NC(=O)CCS(=O)(=O)c1nc(-c2cccs2)cc(C(F)(F)F)n1 | inactive | 
30 | Cc1ccc(NC(=O)c2oc3ccccc3c2C)c([N+](=O)[O-])c1 | inactive | 
31 | Cc1cccc(S(=O)(=O)c2cn(Cc3ccccc3)c3cc(N4CCOCC4)c(F)cc3c2=O)c1 | inactive | 
32 | Cc1csc(NC(=O)Nc2ccccc2[N+](=O)[O-])n1 | 4.47 µM (active) | 
33 | N#CC(=C1CCCC1)c1nc(-c2ccc(Cl)cc2)cs1 | inactive | 
34 | c1ccc(CSc2nnc(-c3ccco3)c(-c3ccco3)n2)cc1 | 12.6 µM (active) | 
35 | O=S(=O)(c1cccs1)N1CCc2ccccc2C1 | inactive | 
36 | O=C(COc1ccccc1F)OCc1cc(=O)n2nc(C3CCCCC3)sc2n1 | inactive | 
37 | O=C(NCc1ccc2c(c1)CCN2C(=O)c1ccccc1)Nc1cc(F)ccc1F | inactive | 
38 | COc1ccccc1CNC(=O)CCCCn1c(=O)c2ccccc2n(CC(=O)Nc2cc(Cl)ccc2C)c1=O | inactive | 
39 | CCOc1cc(NC(=O)CCl)c(OCC)cc1NC(C)=O | 14.1 µM (active) | 
40 | CC(=O)c1ccc(NC(=O)CSc2c(C(C)C)cnc3c2c(=O)n(C)c(=O)n3C)cc1 | inactive | 
41 | Cc1ccccc1C(=O)OC1OC(=O)C(Cl)=C1Nc1ccccc1 (stereo unspecified) | 15.8 µM (active) | 
42 | O=S(=O)(c1ccc2nc(NCc3ccccc3Cl)ccc2c1)N1CCCCC1 | inactive | 
43 | CCC(CC)c1nnc(NC(=O)/C=C/c2ccco2)s1 | 2.51 µM (active) | 
44 | COc1ccc(CCNC(=O)CCCn2c(=O)c3ccccc3n(Cc3ccc(F)cc3Cl)c2=O)cc1OC | inactive | 
45 | O=C(Nc1cccc(Cl)c1)c1csnn1 | inactive | 
46 | COc1ccc(C(=O)Nc2onc3c2CCCC3)cc1 | inactive | 
47 | Cc1csc2nc(COc3ccc(NC(=O)COc4ccccc4)cc3)cc(=O)n12 | inactive | 
48 | COC(=O)c1sccc1NC(=O)c1csc2c1CCCC2 | 11.2 µM (active) | 
49 | N/C(=N\OS(=O)(=O)c1cccc([N+](=O)[O-])c1)c1ccncc1 | inactive | 
50 | COc1cc(NC(=O)c2cc(C3CC3)nc3c2c(C)nn3-c2ccccc2)cc(OC)c1 | inactive | 
51 | CC(OC(=O)CN1C(=O)COc2ccccc21)C(=O)NCc1ccc(F)cc1 (stereo unspecified) | inactive | 
52 | O=C(Nc1nnc(C2CC2)s1)c1cc(Cl)sc1Cl | 20 µM (active) | 

Row | SMILES | Potency | activation
53 | CCn1c2ccccc2c2nnc(N3CCN(c4cc(C)ccc4C)CC3)nc21 | inactive | 
54 | COc1ccc(Cl)cc1S(=O)(=O)N1CCC(c2ccncc2)CC1 | inactive | 
55 | COc1cccc(CNC(=O)CSc2c3c(nc4cc(Cl)ccc24)CCCC3)c1 | inactive | 
56 | CCCCN(CCCNC(=O)c1cc(Nc2ccccc2OC)nc2ccccc12)c1ccccc1 | inactive | 
57 | Cc1ccc2c(N)c(C(=O)c3ccccc3)sc2n1 | 8.91 µM (active) | 
58 | Cc1ccccc1CS(=O)(=O)CC1Nc2ccc(C(=O)NCc3ccc(Cl)cc3)cc2NC1=O (stereo unspecified) | inactive | 
59 | COCc1c(C(=O)OCC(=O)Nc2ccc(OC(F)F)cc2)oc2ccccc12 | inactive | 
60 | O=C(Nc1ccc(Cl)cc1)c1csc([C@@H]2O[C@H](CO)[C@H](O)[C@H](O)[C@H]2O)n1 | inactive | 
61 | CC(C)(C)c1ccc(C(=O)N2CCC(c3nc(-c4ccc(S(=O)(=O)N5CCCC5)cc4)no3)CC2)cc1 | inactive | 
62 | O=C(c1ccc(F)cc1)N1CCCC(C(=O)N2CCCCC2)C1 (stereo unspecified) | inactive | 
63 | CCS(=O)(=O)N1CCN(C(=O)c2cccs2)CC1 | inactive | 
64 | CC(=O)c1nn(-c2ccc(OC(F)(F)F)cc2)nc1Nc1ccccc1 | inactive | 
65 | COc1ccc(S(=O)(=O)c2c(Nc3cccc(Cl)c3)sc(C(=O)c3ccccc3)c2N)cc1 | inactive | 
66 | O=C(Nc1ccccc1F)c1ccccc1-c1ccc(C(F)(F)F)cc1 | inactive | 
67 | O=C(COC(=O)/C=C/c1ccc2c(c1)OCO2)NC1CCS(=O)(=O)C1 (stereo unspecified) | inactive | 
68 | C=CCSc1nnc2c(n1)-c1cccc3cccc-2c13 | 12.6 µM (active) | 
69 | COc1ccc(-n2c(=O)c3ccccc3n(Cc3ccccc3Cl)c2=O)cc1 | inactive | 
70 | Cc1ccc(-c2csc(C(C#N)=C(O)CN3CCN(C(=O)c4ccco4)CC3)n2)cc1 | inactive | 
71 | Cc1ccc(-c2nc(SCc3ccc(Br)cc3)n3[nH]c(=O)cc3n2)cc1 | inactive | 
72 | CCCNC(=O)C1CCC(Cn2c(=O)c3sccc3n(Cc3ccccc3F)c2=O)CC1 (stereo unspecified) | inactive | 
73 | Cc1cc(C)c(-c2n[nH]c3c2C(c2ccccc2F)N(CCO)C3=O)c(O)c1 (stereo unspecified) | inactive | 
74 | Cc1cccc(NC(=O)CSc2nnc(CNC(=O)c3cccc(C)c3)n2-c2ccccc2)c1 | inactive | 
75 | COC(=O)Cn1c(O)c(N=NC(=O)OC)c2ccccc21 | inactive | 
76 | CCOc1ccccc1C(=O)NC1(C(F)(F)F)C(=O)Nc2c1c(=O)[nH]c(=O)n2-c1ccc(F)cc1 (stereo unspecified) | inactive | 
77 | O=C(c1c(F)cccc1Cl)N1CCN(S(=O)(=O)c2ccc3c(c2)OCCCO3)CC1 | inactive | 
78 | S=c1[nH]nc(/C=C/c2ccccc2)o1 | inactive | 

Row | SMILES | Potency | activation
79 | S=c1[nH]nc(CSCc2ccc(Cl)cc2Cl)n1-c1ccccc1 | inactive | 
80 | Cc1ccc(Cn2c(CCCNC(=O)C3CCCCC3)nc3ccccc32)cc1 | inactive | 
81 | CCN1CCN(c2cc(C)c3cc(NC(=O)c4cc(Cl)ccc4OC)ccc3n2)CC1 | inactive | 
82 | CCSc1ncc(Cl)c(C(=O)Nc2c(C(=O)c3ccccc3)oc3ccccc23)n1 | inactive | 
83 | CCOc1ccc(CCNC(=O)c2csc3c2CCCCC3)cc1 | inactive | 
84 | CCOC(=O)c1ccc(CSc2nnc3cc(C)c4ccccc4n23)cc1 | inactive | 
85 | COc1ccc(N2C(=O)CC(N3CCC(C(N)=O)CC3)C2=O)cc1 (stereo unspecified) | inactive | 
86 | CCC(C(=O)Nc1cc(OC)ccc1OC)n1c(=O)c(C(F)(F)F)nc2ccccc21 (stereo unspecified) | inactive | 
87 | CN(C(=O)c1ccc2c(c1)N(Cc1cccc(Cl)c1)C(=O)c1ccccc1S2=O)C1CCCCC1 (stereo unspecified) | inactive | 
88 | Cc1cc(C)cc(NC(=O)c2cnc3sc(N4CCCC4)nn3c2=O)c1 | inactive | 
89 | CCc1cc(C(=O)Nc2nnc(C3CC3)s2)sc1C | inactive | 
90 | N#CC1=C(N)Oc2c(sc3ccccc23)C1c1ccco1 (stereo unspecified) | 3.16 µM (active) | 
91 | COC(=O)c1cccc(Cn2nnc3sc4c(c3c2=O)CCC(C(C)(C)C)C4)c1 (stereo unspecified) | inactive | 
92 | Cc1cccc(NC(c2cccc(F)c2)c2ccc3ccc(C)nc3c2O)n1 (stereo unspecified) | inactive | 
93 | O=C(CN1C(=O)COc2ccc(S(=O)(=O)N3CCOCC3)cc21)N1CCN(c2cccc(Cl)c2)CC1 | inactive | 
94 | Cc1ccccc1OCC(=O)Nc1c(C(=O)Nc2ccccc2F)oc2ccccc12 | inactive | 
95 | COc1ccc(Oc2c(Cl)cnn(-c3ccccc3)c2=O)cc1 | 12.6 µM (active) | 
96 | O=C1/C(=C/c2cccs2)CCC1C1CCCC1 (stereo unspecified) | inactive | 
97 | COc1ccc(Br)cc1CN(C)CC(=O)Nc1cc([N+](=O)[O-])ccc1OC | inactive | 
98 | CCOCCCNC(=O)c1c(NC(=O)Cc2coc3ccc(C)cc23)sc2c1CCC2 | inactive | 
99 | COc1ccc(Cc2nnc(SCC(=O)c3cccc([N+](=O)[O-])c3)n2C)cc1 | inactive | 
100 | COc1ccc2oc(=O)c(-c3cn4c(n3)sc3cc(OC)ccc34)cc2c1 | inactive | 
101 | O=C(c1ccncc1)N1CCN(S(=O)(=O)c2cccc([N+](=O)[O-])c2)CC1 | inactive | 
